“And” between values parts separate entries of the source, which are not always exact repeats. Equal entries are not always repeated. Records with an inconclusive call do not appear. The source made the active and inactive calls. Unless noted, the call rests on the fitted dose curve; in most records, active means well fitted curve in the direction sought with a large enough effect; inconclusive means small, poorly fitted or top-dose-only effect, or another doubt; inactive means no such curve, though single readings can be large; an effect the other way counts as inactive or inconclusive.
What was measured:
Hek293T = assay: Primary qHTS to identify gynecologic anti-cancer compounds using libraries of approved drugs and bioactive compounds (AID 1345084); details: Gynecologic cancer cell panel viability, ATPlite luminescence, 48 h, control line for the selectivity index; series mostly up to 57.5 µM; further: nearly all actives have a fitted effect of over 55% in size; further: potency means the concentration at half of the fitted maximal effect
How it was run: (§1)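 Five-point cytotoxicity, 48 h drug exposure at 37 C, 5% CO2, on cells seeded 16 h beforehand. ATP content read by ATPlite luminescence.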

JEG-3 = assay: as above; details: Gynecologic cancer cell panel viability, ATPlite luminescence, 48 h; series mostly up to 57.5 µM
How it was run: as §1

OV90 = assay: as above; details: Gynecologic cancer cell panel viability, ATPlite luminescence, 48 h; series mostly up to 57.5 µM
How it was run: as §1

PA-1 = assay: as above; details: Gynecologic cancer cell panel viability, ATPlite luminescence, 48 h; series mostly up to 57.5 µM
How it was run: as §1

SKOV3 = assay: as above; details: Gynecologic cancer cell panel viability, ATPlite luminescence, 48 h; series mostly up to 57.5 µM
How it was run: as §1

Tov-21-G = assay: as above; details: Gynecologic cancer cell panel viability, ATPlite luminescence, 48 h; series mostly up to 57.5 µM
How it was run: as §1

Tov112D = assay: as above; details: Gynecologic cancer cell panel viability, ATPlite luminescence, 48 h; series mostly up to 57.5 µM
How it was run: as §1

[1] = Drug repurposing screens with cells derived from glioblastoma tumor samples (AID 1345199); details: GBM patient neurospheres viability, ATP luminescence, 48 h; further: nearly all actives have a fitted effect of over 40% in size; further: potency means the concentration at half of the fitted maximal effect; on activity, negative = cell killing: on the % scale 0 is the no-effect control and ±100 the full control effect
How it was run: (§2)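 Four patient lines of CD133+ GBM neurospheres were screened at several concentrations; hits were retested in those lines plus three slower-growing GBM lines, using 48-hour treatment and ATP-based viability.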

astro = assay: as above; details: viability, ATP luminescence, 48 h; series mostly up to 45.9 µM
How it was run: as §2

[2] = target: Nuclear receptor subfamily 1 group I member 2 (Rattus norvegicus) (UniProt Q9R1A7); assay: qHTS assay for small molecule activators of the rat pregnane X receptor (rPXR) signaling pathway (AID 651751; call rule not given here; further: 0% is about no effect); details: rPXR reporter cells, luciferase (One-Glo), 24 h
Nuclear receptor subfamily 1 group I member 2 (Rattus norvegicus), sequence (Q9R1A7 whole entry, looked up): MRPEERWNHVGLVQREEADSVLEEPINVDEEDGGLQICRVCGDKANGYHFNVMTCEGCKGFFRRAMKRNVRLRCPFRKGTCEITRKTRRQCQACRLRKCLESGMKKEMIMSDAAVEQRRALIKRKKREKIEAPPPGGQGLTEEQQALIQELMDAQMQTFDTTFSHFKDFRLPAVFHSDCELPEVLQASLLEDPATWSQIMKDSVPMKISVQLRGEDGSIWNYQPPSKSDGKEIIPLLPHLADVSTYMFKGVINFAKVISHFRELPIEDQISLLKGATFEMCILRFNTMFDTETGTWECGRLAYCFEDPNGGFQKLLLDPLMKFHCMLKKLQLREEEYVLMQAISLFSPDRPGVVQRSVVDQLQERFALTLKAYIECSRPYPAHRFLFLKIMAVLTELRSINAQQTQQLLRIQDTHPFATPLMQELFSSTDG

[3] = qHTS assay for small molecule activators of the human pregnane X receptor (PXR) signaling pathway (AID 720659; call rule not given here; further: 0% is about no effect)
[4] = at 45.9 µM (top of the series), tumour line B
[5] = at 46.1 µM (top of the series), tumour line C
[6] = at 45.9 µM (top of the series), tumour line D
[7] = at 20 µM (top of the series), tumour line C
[8] = at 46 µM (top of the series), tumour line A

C[C@@H]1CC(=O)NN=C1c1ccc(NN=C(C#N)C#N)cc1
inactive: Potency (Hek293T) | Potency (JEG-3) | Potency (OV90) | Potency (PA-1) | Potency (SKOV3) | Potency (Tov-21-G) | Potency (Tov112D) | activity, negative = cell killing [1, 4] -23.8% | activity, negative = cell killing [1, 5] -26.3% | Potency (astro)

COc1ccccc1OCC(O)CN1CCN(CC(=O)Nc2c(C)cccc2C)CC1 (stereo unspecified)
inactive: Potency (Hek293T) | Potency (JEG-3) | Potency (OV90) | Potency (PA-1) | Potency (SKOV3) | Potency (Tov-21-G) | Potency (Tov112D) | activity, negative = cell killing [1, 4] -2.09% | activity, negative = cell killing [1, 6] -4.68% | activity, negative = cell killing [1, 5] -16.2% | Potency (astro)

Nc1ccn([C@H]2CC[C@@H](CO)O2)c(=O)n1
inactive: Potency (Hek293T) | Potency (JEG-3) | Potency (OV90) | Potency (PA-1) | Potency (SKOV3) | Potency (Tov-21-G) | Potency (Tov112D) | activity, negative = cell killing [1, 4] -3.23% | activity, negative = cell killing [1, 6] -22.8% | activity, negative = cell killing [1, 5] -9.64% | Potency (astro) | max response [2] 4.04% and 0.741% | outcome [3]

COc1cc2nc(N(C)CCCNC(=O)C3CCCO3)nc(N)c2cc1OC (stereo unspecified)
inactive: Potency (Hek293T) | Potency (JEG-3) | Potency (OV90) | Potency (PA-1) | Potency (SKOV3) | Potency (Tov-21-G) | Potency (Tov112D) | activity, negative = cell killing [1, 7] -6.33% | activity, negative = cell killing ([1]; at 21.2 µM (top of the series), tumour line B) -6.29% | activity, negative = cell killing ([1]; at 21.2 µM (top of the series), tumour line D) 7.29% | Potency (astro)

NCCc1cnc[nH]1
inactive: Potency (Hek293T) | Potency (JEG-3) | Potency (OV90) | Potency (PA-1) | Potency (SKOV3) | Potency (Tov-21-G) | Potency (Tov112D) | activity, negative = cell killing [1, 4] 27.7% | activity, negative = cell killing [1, 6] 2.11% | activity, negative = cell killing [1, 5] 0.797% | Potency (astro)

Cc1cnc(C(=O)NCCc2ccc(S(=O)(=O)NC(=O)NC3CCCCC3)cc2)cn1
inactive: Potency (Hek293T) | Potency (JEG-3) | Potency (OV90) | Potency (PA-1) | Potency (SKOV3) | Potency (Tov-21-G) | Potency (Tov112D) | activity, negative = cell killing [1, 4] -8.45% | activity, negative = cell killing [1, 6] -17.1% | activity, negative = cell killing [1, 5] 18% | Potency (astro)

O=C(Nc1ccc([N+](=O)[O-])cc1Cl)c1cc(Cl)ccc1O
active: Potency (Hek293T) 1.78 µM | Potency (JEG-3) 2.82 µM | Potency (PA-1) 2 µM | Potency (SKOV3) 3.98 µM | Potency (Tov-21-G) 3.55 µM | Potency (Tov112D) 2 µM | Potency (astro) 0.282 µM
inactive: Potency (OV90) | max response [2] -12.4% | outcome [3]

COc1ccc(CCN(C)CCCC(C#N)(c2ccc(OC)c(OC)c2)C(C)C)cc1OC (stereo unspecified)
active: Potency ([1]; tumour line A) 10 µM | Potency ([1]; tumour line B) 35.5 µM
inactive: Potency (Hek293T) | Potency (JEG-3) | Potency (PA-1) | Potency (SKOV3) | Potency (Tov-21-G) | Potency (Tov112D) | activity, negative = cell killing [1, 5] -2.06%

COc1cc2nc(N3CCN(C(=O)c4ccco4)CC3)nc(N)c2cc1OC
inactive: Potency (Tov112D)
active: Potency (astro) 25.1 µM

COc1cc2c(c(OC)c1OC)-c1ccc(OC)c(=O)cc1[C@@H](NC(C)=O)CC2
active: Potency (OV90) 0.282 µM

CC[C@@]1(O)C(=O)OCc2c1cc1n(c2=O)Cc2cc3c(CN(C)C)c(O)ccc3nc2-1
inactive: activity, negative = cell killing [1, 5] -20.9%
active: Potency (Hek293T) 8.91 µM | Potency (PA-1) 447 nM and 1.58 µM | Potency (SKOV3) 14.1 µM | Potency (Tov-21-G) 31.6 µM | Potency (Tov112D) 316 nM and 1.41 µM | Potency ([1]; tumour line A) 0.891 µM | Potency ([1]; tumour line D) 3.55 µM | Potency (astro) 17.8 µM

O=c1c(-c2ccc(O)cc2)coc2cc(O)cc(O)c12
inactive: Potency (Hek293T) | Potency (OV90) | activity, negative = cell killing [1, 5] -25.8% | max response [2] -0.208% and 4.35%
active: Potency (Tov-21-G) 3.98 µM | Potency (astro) 10 µM

CN1CCN(C2=Nc3cc(Cl)ccc3Nc3ccccc32)CC1
active: Potency (SKOV3) 31.6 µM | Potency ([1]; tumour line A) 11.2 µM | Potency ([1]; tumour line D) 35.5 µM
inactive: Potency (Hek293T) | Potency (JEG-3) | Potency (Tov-21-G) | Potency (Tov112D) | activity, negative = cell killing [1, 5] 1.71%

CN(C)CCCN1c2ccccc2CCc2ccc(Cl)cc21
inactive: Potency (JEG-3) | Potency (PA-1) | Potency (Tov-21-G) | activity, negative = cell killing [1, 5] -8.66%
active: Potency ([1]; tumour line A) 5.01 µM | Potency ([1]; tumour line B) 20 µM | Potency ([1]; tumour line D) 12.6 µM

OCCN(CCO)c1nc(N2CCCCC2)c2nc(N(CCO)CCO)nc(N3CCCCC3)c2n1
inactive: Potency (Hek293T) | Potency (JEG-3) | Potency (PA-1) | Potency (SKOV3) | Potency (Tov-21-G) | Potency (Tov112D) | activity, negative = cell killing [1, 4] -2.66% | activity, negative = cell killing [1, 6] -18.5% | activity, negative = cell killing [1, 8] -9.97% | activity, negative = cell killing [1, 5] 1.47% | Potency (astro)

CN1CCC(=C2c3ccccc3C=Cc3ccccc32)CC1
active: Potency ([1]; tumour line A) 3.55 µM | Potency ([1]; tumour line B) 25.1 µM | Potency ([1]; tumour line D) 20 µM | Potency (astro) 17.8 µM
inactive: Potency (JEG-3) | Potency (PA-1) | Potency (SKOV3) | Potency (Tov-21-G) | Potency (Tov112D) | activity, negative = cell killing [1, 5] -12.4%

Clc1ccccc1C(c1ccccc1)(c1ccccc1)n1ccnc1
active: Potency ([1]; tumour line A) 11.2 µM
inactive: Potency (JEG-3) | Potency (SKOV3) | Potency (Tov-21-G) | Potency (Tov112D) | activity, negative = cell killing [1, 7] 1.49% | Potency (astro)

CC1(CN2CCC(n3c(=O)[nH]c4ccccc43)CC2)OCc2ccccc2-n2cccc21 (stereo unspecified)
inactive: Potency (Hek293T) | Potency (JEG-3) | Potency (PA-1) | Potency (SKOV3) | Potency (Tov-21-G) | Potency (Tov112D)

O=c1[nH]cc(F)c(=O)[nH]1
inactive: Potency (Hek293T) | Potency (OV90) | Potency (SKOV3) | Potency (Tov112D) | activity, negative = cell killing [1, 4] -26.1% | activity, negative = cell killing [1, 8] -11.3% | activity, negative = cell killing [1, 5] -29.9% | outcome [3]

CN1CCN(CCCN2c3ccccc3Sc3ccc(Cl)cc32)CC1
active: Potency (astro) 20 µM
inactive: Potency (Hek293T) | Potency (JEG-3) | Potency (SKOV3) | Potency (Tov-21-G) | Potency (Tov112D)

O=c1c(O)c(-c2ccc(O)c(O)c2)oc2cc(O)cc(O)c12
inactive: Potency (Hek293T) | Potency (JEG-3) | Potency (SKOV3) | Potency (Tov-21-G)
